Data: PubChem BioAssay (Tox21)
Inconclusive results are not listed. Active and inactive are the calls of the source. Unless noted, the call rests on the fitted dose curve; in most records, active means well fitted curve in the direction sought with a large enough effect in the repeat runs; inconclusive means weak or mixed curves; inactive means no such curve, though single readings can be large; an effect the other way counts as inactive or inconclusive.

Legend:
[1] = A CellTox Green Cytotoxicity Assay to monitor cytotoxicity in HEK293 cells - 32 hour (AID 1224881); further: nearly all actives have a fitted effect of over 40% in size; further: potency means the concentration at half of the fitted maximal effect
In short: (§1)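 HEK293 cells premixed with CellTox Green dye were seeded at 600 cells/well and left 5 h at 37 C/5% CO2 before pin transfer of 23 nL compound in DMSO. Fluorescence from dye bound to dead-cell DNA was read during 40 h treatment.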

[2] = A CellTox Green Cytotoxicity Assay to monitor cytotoxicity in HepG2 cells - 0 hour (AID 1224882); further: nearly all actives have a fitted effect of over 35% in size
In short: (§2)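 HepG2 cells were seeded together with the CellTox Green dye at 600 cells/well, left 5 h at 37 C/5% CO2, then given compounds in DMSO. Fluorescence from dye bound to dead-cell DNA was read repeatedly over 40 h of treatment at 37 C.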

[3] = A CellTox Green Cytotoxicity Assay to monitor cytotoxicity in HepG2 cells - 32 hour (AID 1224883); further: nearly all actives have a fitted effect of over 50% in size; further: potency means the concentration at half of the fitted maximal effect
In short: as §2

[4] = A CellTox Green Cytotoxicity Assay to monitor cytotoxicity in HEK293 cells - 8 hour (AID 1224884); further: nearly all actives have a fitted effect of over 35% in size
In short: as §1

[5] = qHTS RealTime-Glo MT Cell Viability Assay in HepG2 cells - 16 hour (AID 1224885); further: nearly all actives have a fitted effect of over 50% in size; further: potency means the concentration at half of the fitted maximal effect
In short: (§3)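 Real-time, nonlytic viability: 600 HepG2 cells/well mixed with NanoLuc enzyme plus prosubstrate; 5 h settle, compound (DMSO) added by pintool; luminescence monitored over 40 h at 37 C.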

[6] = qHTS RealTime-Glo MT Cell Viability Assay in HEK293 cells - 24 hour (AID 1224886); further: nearly all actives have a fitted effect of over 50% in size; further: potency means the concentration at half of the fitted maximal effect
In short: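 Cells + reagent dispensed (600 cells/well, HEK293) → 5 h at 37 C/5% CO2 → 23 nL compound in DMSO pinned → 40 h at 37 C → luminescence read at 0, 8, 16, 24, 32, 40 h.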

[7] = qHTS RealTime-Glo MT Cell Viability Assay in HEK293 cells - 8 hour (AID 1224887); further: nearly all actives have a fitted effect of over 50% in size; further: potency means the concentration at half of the fitted maximal effect
In short: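 HEK293 cells mixed with RealTime-Glo reagents (NanoLuc plus cell-permeant prosubstrate) at 600 cells/well, preincubated 5 h at 37 C/5% CO2, then given 23 nL compound in DMSO. Nonlytic luminescence from viable cells was read at 0, 8, 16, 24, 32 and 40 h.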

[8] = A CellTox Green Cytotoxicity Assay to monitor cytotoxicity in HEK293 cells - 16 hour (AID 1224888); further: nearly all actives have a fitted effect of over 35% in size
In short: as §1

[9] = qHTS RealTime-Glo MT Cell Viability Assay in HepG2 cells - 0 hour (AID 1224889); further: nearly all actives have a fitted effect of over 50% in size
In short: as §3

[10] = qHTS assay to identify small molecule antagonists of the estrogen receptor alpha (ER-alpha) signaling pathway using the BG1 cell line in the presence of 0.1 nM 17-beta-estradiol - cell viability counter screen (AID 1259241); further: nearly all actives have a fitted effect of over 40% in size
In short: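 VM7Luc4E2 cells (endogenous full-length ER-alpha, 4xERE-luciferase), cultured 5 days in charcoal-stripped serum, exposed to compounds with 0.1 nM 17beta-estradiol (final) for 22 hr at 37C. Viability read in same wells as live-cell protease fluorescence after 30 min.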

[11] = qHTS assay to identify small molecule antagonists of the androgen receptor (AR) signaling pathway using the MDA cell line in the presence of 0.5 nM R1881 - cell viability counter screen (AID 1259242); further: nearly all actives have a fitted effect of over 45% in size
In short: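 MDA-kb2 cells (human breast carcinoma, stably carrying MMTV-luciferase reporter) were exposed to compounds with 0.5 nM R1881 (final) for 16 hr at 37C, 0% CO2; viability then read as live-cell protease fluorescence (CellTiter-Fluor, 30 min) in the same wells.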

[12] = qHTS assay to identify small molecule HDAC inhibitors - cell viability counter screen (AID 1259365)
In short: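 Wild-type HCT-116 cells, 1,500/well, cultured overnight, then compound-treated 2 h at 37 C. Viability measured as ATP luminescence with CellTiter-Glo after 30 min at room temperature.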

[13] = qHTS assay to identify small molecule agonists of the sonic hedgehog signaling (Shh) pathway - cell viability counter screen (AID 1259366); further: nearly all actives have a fitted effect of over 50% in size; further: potency means the concentration at half of the fitted maximal effect
In short: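 NIH/3T3-derived Gli1-Luc reporter cells, 2,000 per well, received compound after 4 h and were treated about 23 h at 37C. Viability measured in the same wells by CellTiter-Fluor fluorescence after 1 h.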

[14] = qHTS assay to identify small molecule antagonists of the sonic hedgehog signaling (Shh) pathway - cell viability counter screen (AID 1259367); further: nearly all actives have a fitted effect of over 55% in size; further: potency means the concentration at half of the fitted maximal effect
In short: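 After a 4 hr settling period, 3T3 Gli1-Luc cells were treated with DMSO-dissolved chemicals and conditioned medium, kept 24 hr at 37C in 5% CO2, and assayed for viability by CellTiter-Fluor fluorescence following 1 hr reagent incubation.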

[15] = qHTS assay to identify small molecule agonists of the sonic hedgehog signaling (Shh) pathway (AID 1259368; calls by dose curve; further: series mostly up to about 92 µM; nearly all actives have a fitted effect of over 15% in size)
In short: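 NIH/3T3-derived 3T3Gli1-Luc cells carrying a stably integrated Gli1 response element–firefly luciferase reporter were plated, left 4 hr at 37 C, then given compounds in DMSO for 24 hr. Luminescence was read 30 min after adding luciferase reagent.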

[16] = biological target: Estrogen receptor (Homo sapiens) (UniProt P03372); assay: qHTS assay to identify small molecule antagonists of the estrogen receptor alpha (ER-alpha) signaling pathway using the BG1 cell line in the presence of 0.1 nM 17-beta-estradiol (AID 1259244); further: nearly all actives have a fitted effect of over 50% in size; further: potency means the concentration at half of the fitted maximal effect
Chain of Estrogen receptor (Homo sapiens) (P03372 whole entry, looked up): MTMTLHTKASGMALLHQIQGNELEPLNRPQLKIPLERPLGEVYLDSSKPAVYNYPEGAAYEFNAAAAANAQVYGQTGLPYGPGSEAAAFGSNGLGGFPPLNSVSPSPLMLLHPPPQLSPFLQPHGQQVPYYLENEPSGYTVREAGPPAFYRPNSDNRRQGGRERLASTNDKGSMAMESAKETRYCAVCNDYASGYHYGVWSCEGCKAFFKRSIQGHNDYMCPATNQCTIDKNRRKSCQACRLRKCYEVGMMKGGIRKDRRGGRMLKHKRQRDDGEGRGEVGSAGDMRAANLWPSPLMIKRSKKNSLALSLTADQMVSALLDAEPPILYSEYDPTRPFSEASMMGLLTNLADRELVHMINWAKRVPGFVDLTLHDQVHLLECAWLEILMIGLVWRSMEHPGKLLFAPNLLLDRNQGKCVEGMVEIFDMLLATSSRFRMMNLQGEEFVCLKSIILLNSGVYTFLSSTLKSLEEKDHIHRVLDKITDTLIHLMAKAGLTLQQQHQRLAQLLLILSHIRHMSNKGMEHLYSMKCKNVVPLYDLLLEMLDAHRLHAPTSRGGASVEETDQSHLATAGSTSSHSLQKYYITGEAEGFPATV
In short: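 VM7Luc4E2 cells (endogenous full-length ER-alpha, stable 4xERE-luciferase) were grown 5 days in phenol red-free medium with charcoal-stripped FBS, then exposed 22 h at 37C to compounds plus 0.1 nM (final) 17beta-estradiol; ONE-Glo luminescence read-out.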

[17] = qHTS assay to identify small molecule HDAC inhibitors (AID 1259364); further: top concentration of the series differs between compounds; nearly all actives have a fitted effect of over 45% in size
In short: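 Wild-type HCT-116 cells were plated overnight, exposed to compounds for 2 h at 37 °C, then given HDAC-Glo class I/II luminogenic reagent for 30 min at room temperature before luminescence was read.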

[18] = A CellTox Green Cytotoxicity Assay to monitor cytotoxicity in HepG2 cells - 8 hour (AID 1224890); further: nearly all actives have a fitted effect of over 45% in size; further: potency means the concentration at half of the fitted maximal effect
In short: as §2

[19] = biological target: Androgen receptor (Homo sapiens) (UniProt P10275); assay: qHTS assay to identify small molecule antagonists of the androgen receptor (AR) signaling pathway using the MDA cell line in the presence of 0.5 nM R1881 (AID 1259243); further: nearly all actives have a fitted effect of over 50% in size; further: potency means the concentration at half of the fitted maximal effect
Chain of Androgen receptor (Homo sapiens) (P10275 whole entry, looked up): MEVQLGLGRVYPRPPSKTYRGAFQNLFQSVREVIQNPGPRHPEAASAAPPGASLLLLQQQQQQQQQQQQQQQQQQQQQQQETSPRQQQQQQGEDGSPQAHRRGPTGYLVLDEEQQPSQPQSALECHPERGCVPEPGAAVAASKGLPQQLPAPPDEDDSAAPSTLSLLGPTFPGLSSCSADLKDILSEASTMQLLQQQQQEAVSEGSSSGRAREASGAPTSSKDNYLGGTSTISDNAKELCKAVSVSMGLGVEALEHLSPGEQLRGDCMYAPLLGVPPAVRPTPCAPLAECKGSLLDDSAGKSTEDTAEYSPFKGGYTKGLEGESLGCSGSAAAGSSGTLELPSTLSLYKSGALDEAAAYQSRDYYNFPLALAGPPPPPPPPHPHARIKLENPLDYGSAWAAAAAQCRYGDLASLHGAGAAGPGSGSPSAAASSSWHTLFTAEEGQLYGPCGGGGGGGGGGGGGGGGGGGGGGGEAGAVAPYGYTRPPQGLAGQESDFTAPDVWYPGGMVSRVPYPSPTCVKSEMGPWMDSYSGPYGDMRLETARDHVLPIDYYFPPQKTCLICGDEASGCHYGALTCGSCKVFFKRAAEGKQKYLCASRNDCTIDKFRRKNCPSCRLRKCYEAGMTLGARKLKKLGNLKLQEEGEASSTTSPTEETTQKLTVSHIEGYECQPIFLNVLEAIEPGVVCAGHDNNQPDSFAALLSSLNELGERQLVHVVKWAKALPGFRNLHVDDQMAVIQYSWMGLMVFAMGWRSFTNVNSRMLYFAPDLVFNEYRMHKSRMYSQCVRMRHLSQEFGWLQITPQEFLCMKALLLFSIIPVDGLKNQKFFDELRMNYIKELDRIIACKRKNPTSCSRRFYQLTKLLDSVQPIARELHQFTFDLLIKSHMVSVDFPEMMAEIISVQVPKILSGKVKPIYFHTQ
In short: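 MDA-kb2 human breast carcinoma cells carrying an MMTV-luciferase reporter (AR- and GR-responsive) were plated, rested 5 hr at 37C, dosed with compounds, then stimulated with 0.5 nM R1881 (final) for 16 hr; luminescence was read after ONE-Glo.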

[20] = qHTS assay to identify small molecule phospholipidosis (PLD) inducers (AID 1259344; active means well fitted curve in the direction sought with a large enough effect; an effect the other way counts as inactive or inconclusive)
In short: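 HepG2 cells grown on collagen I take up LipidTOX Red while exposed to compound for 24 h; after fixation they are imaged at 20x and pit metrics are extracted.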

Measured: Potency

CC1(C)CON(Cc2ccccc2Cl)C1=O
not listed: [16] | [17] | [18] | [19] | [20]
inactive: all other assays above

N#Cc1ccncc1
not listed: [9] | [18] | [19] | [20]
inactive: all other assays above

Nc1ccccc1Cl
not listed: [9] | [16] | [20]
inactive: all other assays above

CCOC(=O)C(c1c(O)c2ccccc2oc1=O)c1c(O)c2ccccc2oc1=O
not listed: [9] | [13] | [14] | [18] | [20]
inactive: all other assays above

CC(=O)[C@H]1CC[C@H]2[C@@H]3CC[C@H]4C[C@H](O)CC[C@]4(C)[C@H]3C(=O)C[C@]12C
not listed: [18] | [19]
inactive: all other assays above

Nc1c(Br)cc([N+](=O)[O-])cc1[N+](=O)[O-]
not listed: [13] | [18] | [19] | [20]
inactive: all other assays above

O=C(O)c1ccc2[nH]cc(CCCCN3CC=C(c4ccccc4)CC3)c2c1
not listed: [8]
inactive: all other assays above

CCCCOC(=O)c1ccccc1C(=O)O
not listed: [8] | [16] | [20]
inactive: all other assays above

CCS(=O)(=O)CCSP(=O)(OC)OC
not listed: [8] | [13] | [16] | [19] | [20]
inactive: all other assays above

CCC(C)n1c(=O)[nH]c(C)c(Br)c1=O (configuration not stated)
not listed: [6] | [16] | [19] | [20]
inactive: all other assays above

COC(C)(C)C
not listed: [6] | [16] | [19] | [20]
inactive: all other assays above

NC(=O)O
not listed: [6] | [14] | [16] | [19] | [20]
inactive: all other assays above

Nc1n[nH]c(N)n1
not listed: [6] | [16] | [17] | [19] | [20]
inactive: all other assays above

CC1CCC(=O)O1 (configuration not stated)
not listed: [6] | [9] | [16] | [19] | [20]
inactive: all other assays above

CCCSP(=O)(OCC)Oc1ccc(Br)cc1Cl (configuration not stated)
not listed: [8] | [11] | [12] | [16] | [17] | [18] | [19] | [20]
inactive: all other assays above

CCC(C)(C)c1cc(-n2nc3ccccc3n2)c(O)c(C(C)(C)CC)c1
active: [6] 24.9 µM | [19] 39.2 µM
not listed: [7] | [9] | [12] | [13] | [16] | [18] | [20]
inactive: all other assays above

Fc1cc(Br)ccc1CBr
not listed: [6] | [12] | [13] | [14] | [20]
inactive: all other assays above

CC1=C(C(=O)Nc2ccccc2)S(=O)(=O)CCO1
active: [16] 48.5 µM | [13] 21.7 µM | [14] 27.3 µM
not listed: [6] | [19] | [20]
inactive: all other assays above

C(CCOCC1CO1)COCC1CO1 (configuration not stated)
not listed: [8] | [12] | [13] | [19] | [20]
inactive: all other assays above

N#CC(CCc1ccc(Cl)cc1)(Cn1cncn1)c1ccccc1 (configuration not stated)
active: [1] 54.9 µM | [3] 21.9 µM | [5] 27.5 µM | [6] 17.4 µM | [7] 21.9 µM | [18] 34.7 µM | [13] 48.6 µM | [14] 27.3 µM
inactive: [2] | [4] | [17] | [15]

CCC(Cl)[N+](=O)[O-] (configuration not stated)
not listed: [8] | [14] | [17] | [19] | [20]
inactive: all other assays above

O=C1OC(c2ccc(O)c(S(=O)(=O)O)c2)(c2ccc(O)c(S(=O)(=O)O)c2)c2c(Br)c(Br)c(Br)c(Br)c21
not listed: [8] | [11] | [17] | [19]
inactive: all other assays above

C=CC1CC=CCC1 (configuration not stated)
not listed: [6] | [9] | [19] | [20]
inactive: all other assays above

O=C(Oc1ccc(Br)cc1)N1CCN2CCC1CC2
not listed: [6] | [11] | [12] | [19] | [20]
inactive: all other assays above

CCCCC(=O)Cl
not listed: [6] | [11] | [13] | [16] | [19] | [20]
inactive: all other assays above

CCS(=O)(=O)C(C)(C)S(=O)(=O)CC
not listed: [8] | [15] | [19]
inactive: all other assays above
